Bioassay records as filed in PubChem BioAssay.
In the library only some 11% were active in any assay of this set; here they are far more common.
MCF10A rerep: DNA re-replication induction in MCF 10a cells; AID 624296; Potency, µM (titrated, usually from 46.1 µM), without a hit: at the top dose activity, positive = re-replication, actives largely listed as activators; MCF 10A DNA re-replication, Hoechst nuclear intensity, 48 h; 2.9% of 350,000 active; further: potency means the concentration at half of the fitted maximal effect; % of control where 0% means no effect; nearly all actives have a fitted effect of over 50% in size
RORgamma inh: inhibitors of mouse ROR gamma transcriptional activity; Drosophila S2 Gal4-RORgamma UAS-luciferase reporter, 20 h; Potency, µM (doses to about 53.6 µM), for inactives: at the top dose activity change, negative = inhibition, usual class: inhibitors; 5.4% of 310,000 active; further: potency means the concentration at half of the fitted maximal effect; on the % scale 0 is the no-effect control and ±100 the full control effect; nearly all actives have a fitted effect of over 60% in size
Target sequence (P51450 whole entry, looked up, the tested form may be a part): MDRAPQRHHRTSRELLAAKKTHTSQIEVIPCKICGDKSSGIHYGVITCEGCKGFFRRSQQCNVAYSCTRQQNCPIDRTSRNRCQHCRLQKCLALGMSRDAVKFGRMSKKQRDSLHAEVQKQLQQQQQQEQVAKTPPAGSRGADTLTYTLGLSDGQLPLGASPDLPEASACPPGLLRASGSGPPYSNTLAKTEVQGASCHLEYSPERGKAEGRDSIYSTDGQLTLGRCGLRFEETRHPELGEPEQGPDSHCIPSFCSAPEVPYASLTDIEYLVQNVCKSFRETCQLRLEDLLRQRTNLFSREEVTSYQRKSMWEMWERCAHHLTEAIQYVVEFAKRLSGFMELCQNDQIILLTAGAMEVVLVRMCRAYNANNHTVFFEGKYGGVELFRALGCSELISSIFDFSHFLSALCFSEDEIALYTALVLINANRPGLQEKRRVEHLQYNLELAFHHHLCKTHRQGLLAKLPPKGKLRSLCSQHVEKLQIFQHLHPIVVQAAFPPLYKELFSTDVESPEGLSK
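Using a luciferase readout, inhibitors were identified by reduced reporter activity in Drosophila cells coexpressing a copper-inducible Gal4–ROR gamma fusion and UAS-driven Photinus luciferase, incubated 20 hr after 700 uM copper sulfate.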
SW480 rerep: DNA re-replication induction in SW480 cells; SW480 DNA re-replication, Hoechst DNA content imaging, 48 h; Potency, µM (highest dose often 46.1 µM), for the others: at the top dose re-replication activation, most hits filed as activators; 1.8% of 340,000 active; AID 624297; further: potency means the concentration at half of the fitted maximal effect; % of control where 0% means no effect; nearly all actives have a fitted effect of over 55% in size
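Readout is total intensity of Hoechst-stained nuclei, excited at 405 nm and collected at 500-530 nm. Compound treatment lasted 48 hr at 37 C in 5% CO2 before staining.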
IL1B secr inh: blocks inflammasome-driven IL-1 beta release. THP-1 LPS/ATP IL-1B secretion, AlphaLISA, 16 h; hits give low values. activity change, % at 57.5 µM. 4.7% of 360,000 active. AID 743279; in the data active means activity change below about -50%; inconclusive means mostly about -30% to -49%; further: on the % scale 0 is the no-effect control and ±100 the full control effect
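Secreted IL-1B measured by AlphaLISA bead assay after 16 h compound exposure of THP-1 cells; compounds (final up to 57.5 uM) added 1 h before LPS (250 ng/mL) and ATP (1.25 mM) stimulation; lower signal means less secretion.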
VP16 counter: inhibits Gal4-VP16 luciferase reporter, ROR gamma counter-screen. Drosophila S2 Gal4-VP16 UAS-luciferase, luminescence, 20 h. Potency, µM (series often up to 53.6 µM), for the others: top-dose activity, negative = inhibition, actives largely listed as inhibitors. 3.5% of 310,000 active. AID 2546;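 further: Gal4-VP16 expression switched on by copper sulfate through the metallothionein promoter; potency means the concentration at half of the fitted maximal effect; on the % scale 0 is the no-effect control and ±100 the full control effect; nearly all actives have a fitted effect of over 50% in size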
Active calls of the source: *; u = inconclusive; x = not tested or not shown; [ ] = dose if it differs, or a comment. Unless noted, the call rests on the fitted dose curve; in most records, active means well fitted curve in the direction sought with a large enough effect; inconclusive means small, poorly fitted or top-dose-only effect, or another doubt; inactive means no such curve, though single readings can be large; an effect the other way counts as inactive or inconclusive.

SMILES | MCF10A rerep | RORgamma inh | SW480 rerep | IL1B secr inh | VP16 counter
CS(=O)(=O)c1ccc2nc(NC(=O)Nc3cccc(Cl)c3)sc2c1 | u | u | 27% | -81* | u
Cc1cccc(C(=O)N2CCN(c3ncnc4c3cnn4-c3ccccc3)CC2)c1 | 15% | u | -3% | -57* | -16%
O=[N+]([O-])c1ccc(C[n+]2cc(-c3ccc(Cl)c(Cl)c3)n3c2CCCCC3)cc1 | -2% | 0.25µM* | -6% | -25 | -15%
CCCCCC(=O)N/N=C(\C)c1ccccn1 | 17% | 0.35µM* | 11% | 47 | 0.56µM*
COc1ccc(CN(C)C(=O)/C=C/[C@H]2O[C@@H](n3cnc4c(N)ncnc43)[C@H](O)[C@@H]2O)cc1OC | x | x | x | 24 | x
C/C(=N\Nc1ccc(F)cc1F)c1ccc(Br)s1 | 8% | 39% | 1% | 19 | 7%
O=C(COC(=O)Cc1cccc(F)c1)NC(=O)NC1CCCCC1 | 0% | x | -58% | -1 | x
C#CCNC(=O)c1cc2c(Br)ccc(Br)c2nc1N | x | x | x | 0 | x
Cc1c(Cl)cccc1NC(=S)NNS(=O)(=O)c1ccc([N+](=O)[O-])cc1 | 7% | 4.5µM* | 7% | 12 | 7.1µM*
COc1ccc(-c2nc3c(Cl)cc(C(F)(F)F)cn3c2Cc2ccsc2)cc1OC | x | x | x | 0 | x
O=C(COc1ccc(F)cc1)N/N=C/c1cccc2cccnc12 | 1% | x | u | 164 | x
CCCCN1C(=O)C(O)(CC(=O)c2ccco2)c2cc(Br)ccc21 (stereo unspecified) | u | 9% | 15µM* | 81 | 26%
CCCCOC(=S)NC(=O)c1sc2ccccc2c1Cl | -1% | 5.6µM* | -7% | 5 | u
O=C1OCCC1Sc1nnc(-c2ccccc2Cl)n1Cc1ccccc1 (stereo unspecified) | u | 4% | -12% | 10 | -10%
CCCCn1c(N)c(N(CCOC)C(=O)CCS(=O)(=O)c2ccc(C)cc2)c(=O)[nH]c1=O | x | x | x | -26 | x
O=C(Nc1ccc(Br)c(C(F)(F)F)c1)c1ccccc1 | u | 22%[10 µM] | -4% | 0 | -8%
CCOc1ccc(/C=C/C(=O)Nc2ccc(C(N)=O)cc2)cc1OC | 7% | 3% | -8% | -2 | -13%
COc1ccc(Cl)cc1NC(=O)CN(C)CC(=O)Nc1ccccc1N1CCOCC1 | u | -12% | 5.2µM* | 31 | -13%
Cc1cccc(N2C(=O)CN(Cc3ccccc3)C2=S)c1 | 1% | 3% | 6% | -2 | 2%
COCCNC(=O)COC(=O)/C=C/c1c(C)nn(Cc2ccc(Cl)cc2Cl)c1Cl | 13µM* | 31% | -27% | 1 | u
Cc1ccc(CSc2nnc(SCC(=O)N/N=C/C=C/c3ccccc3[N+](=O)[O-])s2)cc1 | -1% | 11µM* | 1% | 20 | u
COc1cc(C(=O)OCC(=O)NC(N)=O)cc(CN2C(=O)c3ccccc3C2=O)c1OC | -7% | 0% | -8% | -6 | 1%
Cc1ccc(C(C[N+](=O)[O-])c2c(N)n(C)c(=O)n(C)c2=O)cc1 (stereo unspecified) | 23µM* | 13µM* | 1% | u | u
Clc1nc(NCc2ccco2)nc(N2CCCCC2)n1 | u | 3% | 4.6µM* | 43 | -17%
N=C1S/C(=C\c2ccc(O)cc2)C(=O)N1c1ccc(F)cc1 | -1% | 2.5µM* | 15% | 60 | 2.8µM*
SMILES | MCF10A rerep | RORgamma inh | SW480 rerep | IL1B secr inh | VP16 counter
CCCC(=NC(C)CC)C1=C(O)CC(c2ccccc2)CC1=O (stereo unspecified) | -3% | 25% | 2% | -67* | -10%
COc1ccc(C2CC(c3ccc(OC)cc3)n3nc(NC(=O)c4cccs4)nc3N2)cc1 (stereo unspecified) | 4% | 5µM* | -4% | -18 | u
CCc1ccc(S(=O)(=O)/N=C2\C=C(Nc3ccc(O)cc3)C(=O)c3ccccc32)cc1 | 3.7µM* | 10µM* | 5.8µM* | -103* | 11µM*
COC(=O)C1=C(C)N(Cc2ccccc2)C(=NCc2ccccc2)N[C@H]1c1cccc(F)c1 | -25% | u | 10% | 0 | -16%
O=C(Nc1c(F)cccc1F)c1ccc(-n2cncn2)nc1 | -3% | 1% | -6% | -9 | 2%
CO/N=C(\C(=O)N[C@@H]1C(=O)N2C(C(=O)[O-])=C(C[n+]3cccc4c3CCC4)CS[C@H]12)c1csc(N)n1 | 15% | 5% | 0% | x | 2%
Cc1ccc(NS(=O)(=O)c2ccc(C3CCCCC3)cc2)cc1 | 23µM* | 10% | -4% | 0 | u
O=C(Nc1cccc(Cl)c1N1CCCC1)c1cc2ccccc2o1 | 21µM* | 2% | -7% | 28 | -7%
COc1cc(OC)cc(C(=O)NC(C(=O)NNC(=O)CN(C)S(=O)(=O)c2ccc(C)cc2)C(C)C)c1 (stereo unspecified) | 11% | x | -3% | -2 | x
COC(=O)c1ccc2c(=O)[nH]c(CCl)nc2c1 | u | 13µM* | u | -97* | -17%
Cc1ccc(NC(=O)CN2CCN(S(=O)(=O)c3ccc4c(c3)OCCO4)CC2)c(C)c1 | x | x | x | 15 | x
COC(=O)NC(/C(C(=O)OC)=C(\C)NCc1ccccc1)c1cccc(F)c1 (stereo unspecified) | x | -10%[10 µM] | x | x | -1%[10 µM]
CCOC(=O)c1nc(Nc2ccc(C(C)=O)cc2)c2ccccc2n1 | 18% | 10% | -20% | -11 | -6%
CN1CCC(N(C)C(=O)c2cc(-c3ccc(F)cc3)nc3ccccc23)CC1 | u | x | -3% | -68* | x
CC12C=CC(=O)C=C1CCC1C2C(O)CC2(C)C1CCC2(O)C(=O)CO (stereo unspecified) | 16% | x | -21% | -60* | x
N=c1c(S(=O)(=O)c2ccccc2)cc2c(=O)n3ccccc3nc2n1C1CCCC1 | 18% | u | 2% | 9 | -11%
O=C1CC(c2ccc(OCCCCCOc3ccc(C4CC(=O)NC4=O)cc3)cc2)C(=O)N1 (stereo unspecified) | u | u | u | -131* | -13%
CC(C)c1nc(C(=O)N2CCc3c([nH]c4ccccc34)C2c2ccccn2)cs1 (stereo unspecified) | u | 5% | 10% | -64* | -4%
CC(C)(C)OC(=O)NC(Cc1ccccc1)C(=O)NC1COC2CC(n3cc(F)c(=O)[nH]c3=O)OC12 (stereo unspecified) | x | 43% | x | x | 4%
O=C(NNC(=O)c1cccc(Br)c1)Nc1ccc(Cl)cc1 | -27% | -20% | -50% | 21 | 5%
C[C@]12CC[C@H](O)CC1=C[C@H](O)C1C2CC[C@@]2(C)C1CC[C@@]2(O)C#Cc1ccc(CN)cc1 (stereo partly specified) | -3% | x | 6% | 11 | x
O=C(CSc1nnc(-c2ccccc2)n1-c1ccccc1)N1c2ccccc2Sc2ccccc21 | 15% | 9% | -1% | 44 | -2%[0.365 µM]
